Source: paper PMC7862700, “An all-to-all approach to the identification of sequence-specific readers for epigenetic DNA modifications on cytosine”

Tests used:
Assay in all cases: DAPPL (digital affinity profiling via proximity ligation, sequencing); 10 mM Tris-HCl pH 7.5, 50 mM NaCl, 1 mM DTT, 4% glycerol, room temperature, 30 min; GST-TFs on glutathione beads, 16-mer random dsDNA library, 0.1% formaldehyde crosslink after washing; high values mean tight binding
[1] = target: T1, FLI1 (Homo sapiens, UniProt Q01543 1-452); conditions: protein: recombinant; tags: N-terminal GST; dsDNA, one strand shown
T1 sequence: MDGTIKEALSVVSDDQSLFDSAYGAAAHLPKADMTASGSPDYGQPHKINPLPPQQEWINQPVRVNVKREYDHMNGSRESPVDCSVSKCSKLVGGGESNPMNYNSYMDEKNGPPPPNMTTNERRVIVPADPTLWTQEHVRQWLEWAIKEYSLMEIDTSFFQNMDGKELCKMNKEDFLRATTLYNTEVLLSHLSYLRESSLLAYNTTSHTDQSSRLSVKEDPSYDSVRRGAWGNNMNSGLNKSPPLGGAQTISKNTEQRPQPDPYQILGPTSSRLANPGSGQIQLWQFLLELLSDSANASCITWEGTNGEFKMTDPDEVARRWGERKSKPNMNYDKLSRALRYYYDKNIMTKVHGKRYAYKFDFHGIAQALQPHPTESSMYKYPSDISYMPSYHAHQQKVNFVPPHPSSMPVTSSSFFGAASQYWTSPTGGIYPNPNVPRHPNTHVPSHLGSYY
Procedure, shortened: (§1)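 Human transcription factors fused to GST were expressed in yeast, captured on glutathione beads, given DNA barcodes and pooled with a GST-only negative control. Pools were incubated with 200 nmole of a 16-mer random double-stranded DNA library in Tris/NaCl/DTT/glycerol buffer at room temperature for 30 min. They were then washed, crosslinked with 0.1% formaldehyde, proximity-ligated (BsaI/T4 ligase, 1 h, 37 °C), PCR-amplified and sequenced on an Illumina NextSeq500. Binding signal is each 6-mer's read frequency for a factor divided by its frequency for the GST control.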

[2] = target: T2, ELK1 (Homo sapiens, UniProt P19419 1-428); conditions: protein: recombinant; tags: N-terminal GST; dsDNA, one strand shown
T2 sequence: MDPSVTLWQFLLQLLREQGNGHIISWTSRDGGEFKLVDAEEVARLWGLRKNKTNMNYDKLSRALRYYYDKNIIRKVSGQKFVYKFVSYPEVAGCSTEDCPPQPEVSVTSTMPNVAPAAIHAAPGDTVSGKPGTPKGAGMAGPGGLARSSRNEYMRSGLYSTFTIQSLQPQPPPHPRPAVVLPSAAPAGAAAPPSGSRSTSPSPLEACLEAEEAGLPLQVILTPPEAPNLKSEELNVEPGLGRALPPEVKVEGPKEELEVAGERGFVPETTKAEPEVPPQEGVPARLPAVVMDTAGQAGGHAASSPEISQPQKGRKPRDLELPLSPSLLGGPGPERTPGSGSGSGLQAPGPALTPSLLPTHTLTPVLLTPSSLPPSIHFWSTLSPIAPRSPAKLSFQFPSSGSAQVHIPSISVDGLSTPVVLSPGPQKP
Procedure, shortened: as §1

[3] = target: T3, GABPA (Homo sapiens, UniProt Q06546 1-454); conditions: protein: recombinant; tags: N-terminal GST; dsDNA, one strand shown
T3 sequence: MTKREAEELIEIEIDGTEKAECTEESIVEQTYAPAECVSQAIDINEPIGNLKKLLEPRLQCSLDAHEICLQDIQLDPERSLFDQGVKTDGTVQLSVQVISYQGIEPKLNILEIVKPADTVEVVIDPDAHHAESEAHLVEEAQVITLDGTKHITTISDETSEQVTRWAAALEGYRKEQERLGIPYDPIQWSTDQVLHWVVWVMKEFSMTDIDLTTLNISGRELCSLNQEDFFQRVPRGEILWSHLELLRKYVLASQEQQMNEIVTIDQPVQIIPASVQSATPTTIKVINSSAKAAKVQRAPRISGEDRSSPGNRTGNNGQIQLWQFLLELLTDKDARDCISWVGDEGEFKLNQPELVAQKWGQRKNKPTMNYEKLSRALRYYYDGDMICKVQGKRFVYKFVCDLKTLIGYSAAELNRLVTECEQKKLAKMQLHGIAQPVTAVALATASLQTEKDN
Procedure, shortened: as §1

[4] = target: T4, ERG (Homo sapiens, UniProt P11308 1-479); conditions: protein: recombinant; tags: N-terminal GST; dsDNA, one strand shown
T4 sequence: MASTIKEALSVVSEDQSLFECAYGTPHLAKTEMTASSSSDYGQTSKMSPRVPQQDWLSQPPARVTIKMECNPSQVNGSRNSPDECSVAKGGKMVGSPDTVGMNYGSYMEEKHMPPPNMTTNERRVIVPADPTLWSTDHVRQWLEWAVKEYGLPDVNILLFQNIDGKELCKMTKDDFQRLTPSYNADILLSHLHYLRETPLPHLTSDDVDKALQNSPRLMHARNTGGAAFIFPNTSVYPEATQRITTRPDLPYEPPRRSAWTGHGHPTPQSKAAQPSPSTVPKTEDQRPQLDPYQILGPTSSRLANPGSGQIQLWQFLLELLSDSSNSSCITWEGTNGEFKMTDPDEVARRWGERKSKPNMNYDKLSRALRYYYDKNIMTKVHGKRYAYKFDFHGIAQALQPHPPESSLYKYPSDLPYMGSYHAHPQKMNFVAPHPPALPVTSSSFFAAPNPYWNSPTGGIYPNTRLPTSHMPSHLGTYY
Procedure, shortened: as §1

[5] = target: ELF1 (Homo sapiens, UniProt P32519 1-619); conditions: protein: recombinant; tags: N-terminal GST; dsDNA, one strand shown
Procedure, shortened: as §1

[6] = target: T5, EHF (Homo sapiens, UniProt Q9NZC4 1-300); conditions: protein: recombinant; tags: N-terminal GST; dsDNA, one strand shown
T5 sequence: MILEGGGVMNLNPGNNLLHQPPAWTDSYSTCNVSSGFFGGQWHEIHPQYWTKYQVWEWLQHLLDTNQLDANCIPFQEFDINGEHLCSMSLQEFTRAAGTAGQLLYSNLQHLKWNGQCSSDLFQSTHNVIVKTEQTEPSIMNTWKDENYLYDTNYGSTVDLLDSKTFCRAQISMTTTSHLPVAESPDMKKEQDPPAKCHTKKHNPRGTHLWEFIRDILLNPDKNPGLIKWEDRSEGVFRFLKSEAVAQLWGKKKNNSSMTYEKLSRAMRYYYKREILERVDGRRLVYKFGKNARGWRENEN
Procedure, shortened: as §1

[7] = target: SPI1 (Homo sapiens, UniProt P17947 1-270); conditions: protein: recombinant; tags: N-terminal GST; dsDNA, one strand shown
Procedure, shortened: as §1

[8] = target: SPIB (Homo sapiens, UniProt Q01892 1-262); conditions: protein: recombinant; tags: N-terminal GST; dsDNA, one strand shown
Procedure, shortened: as §1

[9] = target: T6, ELK3 (Homo sapiens, UniProt P41970 1-407); conditions: protein: recombinant; tags: N-terminal GST; dsDNA, one strand shown
T6 sequence: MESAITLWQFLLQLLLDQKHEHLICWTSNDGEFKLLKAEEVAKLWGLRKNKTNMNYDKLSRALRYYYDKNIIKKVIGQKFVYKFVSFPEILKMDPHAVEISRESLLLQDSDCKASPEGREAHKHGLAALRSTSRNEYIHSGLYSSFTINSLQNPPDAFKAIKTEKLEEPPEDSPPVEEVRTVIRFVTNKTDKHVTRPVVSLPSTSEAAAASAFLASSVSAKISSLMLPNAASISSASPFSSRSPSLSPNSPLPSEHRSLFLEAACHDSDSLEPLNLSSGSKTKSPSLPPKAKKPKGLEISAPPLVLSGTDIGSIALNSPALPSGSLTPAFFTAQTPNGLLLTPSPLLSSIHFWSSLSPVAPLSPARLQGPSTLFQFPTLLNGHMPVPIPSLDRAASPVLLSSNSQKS
Procedure, shortened: as §1

[10] = target: T7, FEV (Homo sapiens, UniProt Q99581 1-238); conditions: protein: recombinant; tags: N-terminal GST; dsDNA, one strand shown
T7 sequence: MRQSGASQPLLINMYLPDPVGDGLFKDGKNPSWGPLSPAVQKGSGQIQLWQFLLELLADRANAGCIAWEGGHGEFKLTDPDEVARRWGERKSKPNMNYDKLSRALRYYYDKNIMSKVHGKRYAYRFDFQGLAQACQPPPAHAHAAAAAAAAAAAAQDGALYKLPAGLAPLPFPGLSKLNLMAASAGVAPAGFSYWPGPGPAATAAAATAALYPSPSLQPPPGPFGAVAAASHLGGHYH
Procedure, shortened: as §1

[11] = target: ETV5 (Homo sapiens, UniProt P41161 1-510); conditions: protein: recombinant; tags: N-terminal GST; dsDNA, one strand shown
Procedure, shortened: as §1

[12] = target: HSF1 (Homo sapiens, UniProt Q00613 1-529); conditions: protein: recombinant; tags: N-terminal GST; chain copies: 3; dsDNA, one strand shown
Procedure, shortened: as §1

[13] = target: T8, SPIC (Homo sapiens, UniProt Q8N5J4 1-248); conditions: protein: recombinant; tags: N-terminal GST; dsDNA, one strand shown
T8 sequence: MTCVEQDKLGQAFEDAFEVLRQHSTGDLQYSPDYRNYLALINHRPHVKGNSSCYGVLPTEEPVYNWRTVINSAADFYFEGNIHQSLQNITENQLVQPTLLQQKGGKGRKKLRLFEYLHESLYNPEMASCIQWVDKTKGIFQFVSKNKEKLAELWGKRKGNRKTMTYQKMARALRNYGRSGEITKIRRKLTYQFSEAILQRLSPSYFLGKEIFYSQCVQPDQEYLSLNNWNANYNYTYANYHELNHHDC
Procedure, shortened: as §1

[14] = target: ELF4 (Homo sapiens, UniProt Q99607 1-663); conditions: protein: recombinant; tags: N-terminal GST; dsDNA, one strand shown
Procedure, shortened: as §1

[15] = target: T9, ELK4 (Homo sapiens, UniProt P28324-2 1-405); conditions: protein: recombinant; tags: N-terminal GST; dsDNA, one strand shown
T9 sequence: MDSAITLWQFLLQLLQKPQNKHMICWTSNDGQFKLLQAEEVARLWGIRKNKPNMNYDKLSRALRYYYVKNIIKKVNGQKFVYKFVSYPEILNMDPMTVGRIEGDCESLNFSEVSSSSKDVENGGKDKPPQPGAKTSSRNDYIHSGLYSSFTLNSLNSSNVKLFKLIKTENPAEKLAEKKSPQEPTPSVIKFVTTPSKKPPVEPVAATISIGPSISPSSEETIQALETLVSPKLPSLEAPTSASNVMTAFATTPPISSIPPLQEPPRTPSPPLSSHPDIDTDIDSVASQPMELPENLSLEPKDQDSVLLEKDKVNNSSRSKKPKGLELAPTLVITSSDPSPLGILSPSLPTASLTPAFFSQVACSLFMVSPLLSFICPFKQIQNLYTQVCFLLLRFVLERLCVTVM
Procedure, shortened: as §1

[16] = target: T10, ETV2 (Homo sapiens, UniProt O00321 1-342); conditions: protein: recombinant; tags: N-terminal GST; dsDNA, one strand shown
T10 sequence: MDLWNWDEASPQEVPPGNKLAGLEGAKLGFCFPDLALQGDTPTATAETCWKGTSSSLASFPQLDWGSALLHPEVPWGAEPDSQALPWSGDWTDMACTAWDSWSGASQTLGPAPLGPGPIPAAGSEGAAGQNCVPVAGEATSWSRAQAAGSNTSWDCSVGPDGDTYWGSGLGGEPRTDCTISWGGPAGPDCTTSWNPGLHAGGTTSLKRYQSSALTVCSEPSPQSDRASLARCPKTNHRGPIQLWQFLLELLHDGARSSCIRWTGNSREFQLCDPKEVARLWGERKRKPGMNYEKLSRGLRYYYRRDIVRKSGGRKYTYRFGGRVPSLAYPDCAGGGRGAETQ
Procedure, shortened: as §1

[17] = target: T11, ELF3 (Homo sapiens, UniProt P78545 1-371); conditions: protein: recombinant; tags: N-terminal GST; dsDNA, one strand shown
T11 sequence: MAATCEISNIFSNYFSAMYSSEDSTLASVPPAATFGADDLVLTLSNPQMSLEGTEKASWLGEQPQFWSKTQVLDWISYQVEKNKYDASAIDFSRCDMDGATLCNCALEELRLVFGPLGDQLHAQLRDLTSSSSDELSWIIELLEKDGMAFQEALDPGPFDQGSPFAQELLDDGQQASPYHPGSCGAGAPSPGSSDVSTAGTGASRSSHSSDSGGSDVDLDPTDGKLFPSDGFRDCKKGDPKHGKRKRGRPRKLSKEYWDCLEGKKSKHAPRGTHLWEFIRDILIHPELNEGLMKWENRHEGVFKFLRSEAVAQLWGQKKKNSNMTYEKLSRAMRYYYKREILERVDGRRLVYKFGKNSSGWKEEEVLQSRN
Procedure, shortened: as §1

[18] = target: CRX (Homo sapiens, UniProt O43186 1-299); conditions: protein: recombinant; tags: N-terminal GST; dsDNA, one strand shown
Procedure, shortened: as §1

[19] = target: ETV1 (Homo sapiens, UniProt P50549 1-477); conditions: protein: recombinant; tags: N-terminal GST; dsDNA, one strand shown
Procedure, shortened: as §1

Chain of ETV1 (P50549 whole entry): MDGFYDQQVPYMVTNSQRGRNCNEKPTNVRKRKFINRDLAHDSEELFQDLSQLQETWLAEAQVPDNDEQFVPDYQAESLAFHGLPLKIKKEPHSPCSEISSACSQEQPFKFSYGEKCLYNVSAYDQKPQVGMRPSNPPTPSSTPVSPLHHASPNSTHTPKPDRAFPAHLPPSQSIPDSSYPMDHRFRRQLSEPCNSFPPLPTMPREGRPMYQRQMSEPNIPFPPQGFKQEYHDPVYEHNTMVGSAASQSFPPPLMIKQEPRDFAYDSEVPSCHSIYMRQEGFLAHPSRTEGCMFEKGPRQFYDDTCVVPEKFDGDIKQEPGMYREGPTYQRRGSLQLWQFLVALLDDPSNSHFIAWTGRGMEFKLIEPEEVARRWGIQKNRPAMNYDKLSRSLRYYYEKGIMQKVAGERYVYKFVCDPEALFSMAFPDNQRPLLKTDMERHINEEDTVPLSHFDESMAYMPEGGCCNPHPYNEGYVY
Chain of CRX (O43186 whole entry): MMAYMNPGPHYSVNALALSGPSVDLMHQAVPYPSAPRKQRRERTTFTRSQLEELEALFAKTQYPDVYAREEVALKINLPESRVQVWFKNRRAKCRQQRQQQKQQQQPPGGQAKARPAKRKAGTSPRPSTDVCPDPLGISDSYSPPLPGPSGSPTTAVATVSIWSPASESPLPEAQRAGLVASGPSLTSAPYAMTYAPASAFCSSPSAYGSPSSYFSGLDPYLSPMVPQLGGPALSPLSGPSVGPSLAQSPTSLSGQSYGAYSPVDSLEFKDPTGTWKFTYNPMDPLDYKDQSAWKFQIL
Chain of ELF4 (Q99607 whole entry): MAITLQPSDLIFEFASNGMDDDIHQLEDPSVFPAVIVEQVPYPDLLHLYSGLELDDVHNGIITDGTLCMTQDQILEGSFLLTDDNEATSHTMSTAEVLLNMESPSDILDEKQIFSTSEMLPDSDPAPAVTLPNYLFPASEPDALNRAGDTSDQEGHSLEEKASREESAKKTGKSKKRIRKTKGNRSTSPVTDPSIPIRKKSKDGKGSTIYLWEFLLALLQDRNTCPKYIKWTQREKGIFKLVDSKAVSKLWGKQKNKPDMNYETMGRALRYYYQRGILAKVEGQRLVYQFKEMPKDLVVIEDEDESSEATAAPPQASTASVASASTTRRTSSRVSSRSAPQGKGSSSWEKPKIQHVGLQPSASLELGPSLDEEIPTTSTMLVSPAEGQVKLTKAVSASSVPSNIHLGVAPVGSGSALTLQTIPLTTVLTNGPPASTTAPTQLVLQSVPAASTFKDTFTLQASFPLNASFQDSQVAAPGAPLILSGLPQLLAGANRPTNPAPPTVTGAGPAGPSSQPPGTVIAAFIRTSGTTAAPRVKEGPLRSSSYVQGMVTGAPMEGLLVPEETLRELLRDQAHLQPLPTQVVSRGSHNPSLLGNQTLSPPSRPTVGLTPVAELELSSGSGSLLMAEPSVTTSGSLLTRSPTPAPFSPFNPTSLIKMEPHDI
Chain of ETV5 (P41161 whole entry): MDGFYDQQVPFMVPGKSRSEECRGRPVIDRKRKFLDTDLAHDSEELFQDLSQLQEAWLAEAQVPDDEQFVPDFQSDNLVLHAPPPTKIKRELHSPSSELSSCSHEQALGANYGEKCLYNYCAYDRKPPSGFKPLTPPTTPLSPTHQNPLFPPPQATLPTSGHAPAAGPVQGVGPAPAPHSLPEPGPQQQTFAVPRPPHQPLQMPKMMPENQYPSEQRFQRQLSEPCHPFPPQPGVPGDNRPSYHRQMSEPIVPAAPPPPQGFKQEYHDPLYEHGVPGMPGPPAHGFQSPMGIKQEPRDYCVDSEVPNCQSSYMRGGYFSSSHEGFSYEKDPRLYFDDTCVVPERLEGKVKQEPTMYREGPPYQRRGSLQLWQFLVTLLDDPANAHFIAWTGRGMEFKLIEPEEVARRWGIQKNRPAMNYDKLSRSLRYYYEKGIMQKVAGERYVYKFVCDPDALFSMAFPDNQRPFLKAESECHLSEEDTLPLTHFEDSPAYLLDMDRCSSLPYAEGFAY
Chain of SPIB (Q01892 whole entry): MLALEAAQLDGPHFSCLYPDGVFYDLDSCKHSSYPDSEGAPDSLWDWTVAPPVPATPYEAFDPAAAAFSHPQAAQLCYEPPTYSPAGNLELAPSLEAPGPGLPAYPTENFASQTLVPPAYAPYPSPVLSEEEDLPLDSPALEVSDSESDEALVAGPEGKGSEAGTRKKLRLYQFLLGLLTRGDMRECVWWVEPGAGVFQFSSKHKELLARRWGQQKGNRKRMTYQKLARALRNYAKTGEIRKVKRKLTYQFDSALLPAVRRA
Chain of HSF1 (Q00613 whole entry): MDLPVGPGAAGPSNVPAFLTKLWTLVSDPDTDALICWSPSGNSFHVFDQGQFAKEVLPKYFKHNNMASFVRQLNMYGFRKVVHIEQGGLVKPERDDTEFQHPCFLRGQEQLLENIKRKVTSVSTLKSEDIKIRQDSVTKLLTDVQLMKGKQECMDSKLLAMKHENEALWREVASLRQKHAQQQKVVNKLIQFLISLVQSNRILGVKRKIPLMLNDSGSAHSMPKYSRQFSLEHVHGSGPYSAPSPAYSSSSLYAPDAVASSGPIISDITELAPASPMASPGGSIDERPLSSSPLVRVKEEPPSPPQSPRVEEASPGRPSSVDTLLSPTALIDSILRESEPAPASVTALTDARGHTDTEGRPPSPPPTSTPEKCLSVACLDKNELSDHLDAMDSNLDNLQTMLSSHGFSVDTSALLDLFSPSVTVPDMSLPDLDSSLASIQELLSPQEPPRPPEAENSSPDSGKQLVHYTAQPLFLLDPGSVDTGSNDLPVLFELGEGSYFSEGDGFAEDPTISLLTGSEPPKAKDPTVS
Chain of ELF1 (P32519 whole entry): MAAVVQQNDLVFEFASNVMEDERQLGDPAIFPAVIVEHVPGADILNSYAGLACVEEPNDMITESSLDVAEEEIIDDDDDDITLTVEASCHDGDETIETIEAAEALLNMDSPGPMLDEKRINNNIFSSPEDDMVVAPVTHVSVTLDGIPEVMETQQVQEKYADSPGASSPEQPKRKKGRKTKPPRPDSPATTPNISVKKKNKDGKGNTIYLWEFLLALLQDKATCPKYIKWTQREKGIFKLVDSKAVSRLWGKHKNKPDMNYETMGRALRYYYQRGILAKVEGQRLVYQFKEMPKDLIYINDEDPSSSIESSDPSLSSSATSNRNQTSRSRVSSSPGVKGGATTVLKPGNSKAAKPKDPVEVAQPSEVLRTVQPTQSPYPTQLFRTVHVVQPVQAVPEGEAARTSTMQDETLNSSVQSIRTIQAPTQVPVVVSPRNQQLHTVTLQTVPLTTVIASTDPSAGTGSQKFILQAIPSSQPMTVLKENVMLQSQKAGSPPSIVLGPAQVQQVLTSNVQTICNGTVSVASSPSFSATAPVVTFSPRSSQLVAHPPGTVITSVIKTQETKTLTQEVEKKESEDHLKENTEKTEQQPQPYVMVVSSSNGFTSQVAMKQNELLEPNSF

Sequence: CTCCGG
- binding signal [1]: 1.45 fold enrichment (6-mer frequency, TF over GST control)
- binding signal [2]: 1.58 fold enrichment (6-mer frequency, TF over GST control)
- binding signal [3]: 1.68 fold enrichment (6-mer frequency, TF over GST control)
- binding signal [4]: 1.64 fold enrichment (6-mer frequency, TF over GST control)
- binding signal [5]: 1.52 fold enrichment (6-mer frequency, TF over GST control)
- binding signal [6]: 1.58 fold enrichment (6-mer frequency, TF over GST control)
- binding signal [7]: 1.43 fold enrichment (6-mer frequency, TF over GST control)
- binding signal [8]: 1.54 fold enrichment (6-mer frequency, TF over GST control)
- binding signal [9]: 1.6 fold enrichment (6-mer frequency, TF over GST control)
- binding signal [10]: 2 fold enrichment (6-mer frequency, TF over GST control)
- binding signal [11]: 1.58 fold enrichment (6-mer frequency, TF over GST control)
- binding signal [12]: 1.18 fold enrichment (6-mer frequency, TF over GST control)
- binding signal [13]: 1.92 fold enrichment (6-mer frequency, TF over GST control)
- binding signal [14]: 1.56 fold enrichment (6-mer frequency, TF over GST control)
- binding signal [15]: 1.58 fold enrichment (6-mer frequency, TF over GST control)
- binding signal [16]: 1.48 fold enrichment (6-mer frequency, TF over GST control)
- binding signal [17]: 1.39 fold enrichment (6-mer frequency, TF over GST control)
- binding signal [18]: 1.02 fold enrichment (6-mer frequency, TF over GST control)
- binding signal [19]: 1.64 fold enrichment (6-mer frequency, TF over GST control)
